Source: PubChem BioAssay (NCI)
The panel holds about 83,000 compounds, 20% with a hit somewhere; the sample as a whole holds those more often.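 For each line, cells grew in 96-well plates with the test compound present at a single concentration for 48 hours.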 The source made the active and inactive calls. How the source made its calls: active means growth percent below 10; inactive means the rest.

Tests used:
Test in all cases: NCI-60 one-dose screen, 48 h (100 = growth as untreated, 0 = no growth, -100 = all killed)
Settings in all cases: 10 µM unless noted
HCT-15 colon = tested on: HCT-15 colon
HT29 colon = tested on: HT29 colon
SNB-19 CNS = tested on: SNB-19 CNS
U251 CNS = tested on: U251 CNS
PC-3 prostate = tested on: PC-3 prostate
SK-MEL-5 melanoma = tested on: SK-MEL-5 melanoma
UACC-62 melanoma = tested on: UACC-62 melanoma
SK-MEL-2 melanoma = tested on: SK-MEL-2 melanoma
EKVX NSCLC = tested on: EKVX NSCLC
SN12C renal = tested on: SN12C renal
UO-31 renal = tested on: UO-31 renal
TK-10 renal = tested on: TK-10 renal
ACHN renal = tested on: ACHN renal
CAKI-1 renal = tested on: CAKI-1 renal
A498 renal = tested on: A498 renal
MOLT-4 leukemia = tested on: MOLT-4 leukemia
LOX IMVI melanoma = tested on: LOX IMVI melanoma
CCRF-CEM leukemia = tested on: CCRF-CEM leukemia
SK-MEL-28 melanoma = tested on: SK-MEL-28 melanoma

Measured: growth

Clc1cc(Cl)cc(-c2ccc(-c3ccc(/C=N/NC4=NCCN4)cc3)s2)c1
inactive: SNB-19 CNS 53.2% | PC-3 prostate 35.1% | SK-MEL-5 melanoma 88.1% | UACC-62 melanoma 68.1% | SK-MEL-2 melanoma 101% | EKVX NSCLC 92.6% | SN12C renal 25.9% | UO-31 renal 53.6% | TK-10 renal 47% | ACHN renal 59% | CAKI-1 renal 58.4% | A498 renal 88% | MOLT-4 leukemia 14.7%
active: HCT-15 colon -62.4% | HT29 colon 0.288% | U251 CNS -79%

COc1c2occc2c(OC)c2c(=O)c(-c3cc(-c4ccc(F)cc4)c(C#N)c(N)n3)c(C)oc12
active: LOX IMVI melanoma 6.13% | MOLT-4 leukemia 5.86%
inactive: HCT-15 colon 31.4% | HT29 colon 14.2% | SNB-19 CNS 51.2% | U251 CNS 30.6% | PC-3 prostate 22.8% | SK-MEL-5 melanoma 37.1% | SK-MEL-2 melanoma 59.9% | EKVX NSCLC 32% | SN12C renal 39.5% | UO-31 renal 25.3% | TK-10 renal 53.7% | ACHN renal 41.8% | CAKI-1 renal 50.5% | A498 renal 25.7% | CCRF-CEM leukemia 16%

CSc1nc2c(c(=O)[nH]1)C(c1ccc(C)cc1)C=C(C(=O)O)N2 (stereo unspecified)
inactive: HCT-15 colon 105% | HT29 colon 118% | SNB-19 CNS 133% | U251 CNS 109% | PC-3 prostate 109% | SK-MEL-5 melanoma 102% | UACC-62 melanoma 129% | SK-MEL-28 melanoma 99.9% | SK-MEL-2 melanoma 120% | SN12C renal 120% | UO-31 renal 88.1% | TK-10 renal 118% | ACHN renal 106% | CAKI-1 renal 88.6% | A498 renal 93.1% | MOLT-4 leukemia 119%

CN1CCN(CCCOc2ccc3nc(Nc4ccc(Cl)c(C(F)(F)F)c4)ccc3c2)CC1
inactive: SNB-19 CNS 66% | U251 CNS 23.3% | PC-3 prostate 40.6% | SK-MEL-5 melanoma 76.9% | SK-MEL-2 melanoma 89.9% | EKVX NSCLC 71.8% | SN12C renal 63.9% | UO-31 renal 69.6% | TK-10 renal 75.9% | ACHN renal 55.9% | CAKI-1 renal 83.8% | A498 renal 101% | CCRF-CEM leukemia 17.6% | MOLT-4 leukemia 19.1%
active: HCT-15 colon 2.44% | HT29 colon -37.5% | LOX IMVI melanoma -83.7%

COc1ccc2cc(-c3ccc(-c4ccc(C(=N)N)cc4)s3)ccc2c1
inactive: HCT-15 colon 62% | HT29 colon 19.8% | SNB-19 CNS 95.9% | U251 CNS 101% | PC-3 prostate 88.6% | SK-MEL-5 melanoma 94.8% | UACC-62 melanoma 99.3% | SK-MEL-28 melanoma 107% | SK-MEL-2 melanoma 103% | EKVX NSCLC 104% | SN12C renal 99.7% | UO-31 renal 89.7% | TK-10 renal 48.1% | ACHN renal 101% | CAKI-1 renal 91% | A498 renal 94.3% | MOLT-4 leukemia 94.3%

CCOC(=O)c1c(NS(=O)(=O)c2ccc(C)cc2)sc2c1CCC1(C2)OCCO1
inactive: HCT-15 colon 98.3% | HT29 colon 104% | SNB-19 CNS 98.7% | U251 CNS 99.1% | PC-3 prostate 87.1% | SK-MEL-5 melanoma 95.2% | UACC-62 melanoma 78.2% | SK-MEL-2 melanoma 90.3% | EKVX NSCLC 94.6% | SN12C renal 95.1% | TK-10 renal 120% | ACHN renal 95.1% | CAKI-1 renal 85.1% | A498 renal 98% | CCRF-CEM leukemia 96.2% | MOLT-4 leukemia 85.8%

O=C(O)c1cn(C2CC2)c2cc(N3CCN(C(=O)/C=C/c4ccc(Cl)cc4)CC3)c(F)cc2c1=O
inactive: HCT-15 colon 51.6% | HT29 colon 82.1% | SNB-19 CNS 82.8% | U251 CNS 77.7% | PC-3 prostate 72.6% | UACC-62 melanoma 61.7% | LOX IMVI melanoma 22% | SK-MEL-28 melanoma 66.5% | SK-MEL-2 melanoma 98.8% | EKVX NSCLC 80.4% | SN12C renal 70.5% | TK-10 renal 105% | ACHN renal 76.7% | CAKI-1 renal 73.8% | A498 renal 29% | CCRF-CEM leukemia 64.8% | MOLT-4 leukemia 57.8%
active: UO-31 renal -62.8%

CC(=O)Oc1csc(N(C(C)=O)c2cc(C(=O)O)cc(C(=O)O)c2)n1
inactive: HCT-15 colon 92.8% | HT29 colon 104% | SNB-19 CNS 97.2% | U251 CNS 88.5% | UACC-62 melanoma 94.2% | LOX IMVI melanoma 90.2% | SK-MEL-28 melanoma 106% | SK-MEL-2 melanoma 106% | EKVX NSCLC 76.2% | SN12C renal 98.8% | UO-31 renal 92.7% | TK-10 renal 105% | ACHN renal 104% | CAKI-1 renal 101% | A498 renal 70.5% | MOLT-4 leukemia 109%
active: PC-3 prostate -100% | CCRF-CEM leukemia 1.74%

ClC(Cl)c1nc(-c2cccnc2)n2nc(-c3ccccc3)cc2n1
inactive: SNB-19 CNS 25.7% | PC-3 prostate 24.4% | SK-MEL-5 melanoma 36% | UACC-62 melanoma 47.5% | SK-MEL-2 melanoma 87.6% | EKVX NSCLC 15.1% | SN12C renal 41.7% | UO-31 renal 59.9% | TK-10 renal 27.3% | A498 renal 58.5% | MOLT-4 leukemia 15%
active: HCT-15 colon -21.3% | HT29 colon -12.7% | U251 CNS -32.7% | ACHN renal -5.02% | CAKI-1 renal -2.31%
